Screen size: about 150,000 compounds; about 190 (0.13%) were called active. Roughly 2% stayed inconclusive and do not appear here. The call rests on the fitted dose curve; in most records, active means well fitted inhibition curve with a large enough effect; inconclusive means small, poorly fitted or top-dose-only effect; inactive means flat fitted curve, though single readings scatter. What follows is part of a selection rich in actives, with near analogues and random picks from the rest.
Each compound was assayed against Polyunsaturated fatty acid lipoxygenase ALOX12 (Homo sapiens) (UniProt P18054) (assay: qHTS Assay for Inhibitors of 12-hLO (12-human lipoxygenase)). Settings: purified 12-hLO, xylenol orange hydroperoxide absorbance; series mostly up to 57.1 µM; activity change, negative = inhibition: at the top concentration.
Chain of Polyunsaturated fatty acid lipoxygenase ALOX12 (Homo sapiens) (P18054 whole entry, looked up): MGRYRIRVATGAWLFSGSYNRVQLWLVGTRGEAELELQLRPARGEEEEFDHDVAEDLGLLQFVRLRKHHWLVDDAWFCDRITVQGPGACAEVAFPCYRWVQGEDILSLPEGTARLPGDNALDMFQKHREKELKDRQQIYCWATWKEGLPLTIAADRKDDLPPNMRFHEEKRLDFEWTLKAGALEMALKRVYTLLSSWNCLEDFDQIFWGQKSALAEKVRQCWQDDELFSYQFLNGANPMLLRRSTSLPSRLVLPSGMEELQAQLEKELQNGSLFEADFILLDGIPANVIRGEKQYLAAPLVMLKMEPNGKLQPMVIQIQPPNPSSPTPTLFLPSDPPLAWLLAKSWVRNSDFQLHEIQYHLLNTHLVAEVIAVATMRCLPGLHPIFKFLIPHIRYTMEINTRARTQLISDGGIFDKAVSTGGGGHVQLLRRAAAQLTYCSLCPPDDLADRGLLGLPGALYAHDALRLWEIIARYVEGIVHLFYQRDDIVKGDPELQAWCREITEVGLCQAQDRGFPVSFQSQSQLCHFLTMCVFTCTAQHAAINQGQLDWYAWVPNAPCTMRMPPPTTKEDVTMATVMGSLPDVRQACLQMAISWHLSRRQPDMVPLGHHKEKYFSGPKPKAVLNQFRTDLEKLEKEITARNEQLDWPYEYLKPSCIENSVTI
Text: Assay Provider: Holman, T.R., University of California, Santa Cruz Screening Center PI: Austin, C.P. Screening Center: NIH Chemical Genomics Center [NCGC] Human lipoxygenase 12hLO is a member of the closely related lipoxygenase family of enzymes which catalyze the site-specific oxidation of arachidonic acid to various hormone precursor molecules and as such is a candidate for drug development in a variety of disease areas, such as cancer and inflammation. Inhibition of 12hLO activity was screened by utilizing arachidonic acid as a substrate. The extent of hydroperoxide product formation was measured by a secondary chromogenic reaction in which xylenol orange (XO, Sigma-Aldrich, cat. number 39,818-7) reacts with the ferric ions produced from the reaction between the hydroperoxide and ferrous ions. The Fe(III)-XO complex is characterized with red-shifted absorbance at 560 nm. A purified preparation of human 12hLO was supplied by Professor Ted Holman, University of California, Santa Cruz.
Assay Protocol: Buffer: 25 mM Hepes pH 7.0, 0.01% Triton X-100. Reagents/Controls: Buffer in columns 3 and 4 as negative control (no enzyme). Substrate solution: 40 uM arachidonic acid (Sigma-Aldrich, St. Louis, MO) final concentration dispensed throughout the plate. Enzyme: 150 nM 12hLO final concentration in columns 1, 2, 5-48. Column 1 is neutral (100% activity). Column 2 contained pin-transferred titration of NDGA (nordihidroguaiaretic acid, Sigma-Aldrich, N 5023, top concentration 20 mM in DMSO, then 1:3 dilution in duplicate). (Dilution factor: 23 nL into 4 uL.) Chromogenic detection reagent (divalent iron/xylenol orange, Fe-XO): 200 uM xylenol orange plus 300 uM ferrous ammonium sulfate prepared freshly in 50 mM sulfuric acid. Assay Steps: Three uL of enzyme were dispensed to 1536-well Greiner black clear bottom plates. Compounds and controls (23 nL) were transferred via Kalypsys PinTool. The plates were incubated for 15 min at room temperature, and then 1 uL of substrate solution was added to start the reaction. After room temperature incubation for 30 minutes, 4 uL of Fe-XO solution was added to each well and the plates were incubated for 30 min. The absorbance at 405 and 573 nm were measured using ViewLux (Perkin-Elmer) High-throughput CCD imager and absorbance protocol settings. The 573-to-405 absorbance ratio was used to compute reaction progress.
Further: nearly all actives have a fitted effect of over 55% in size.
On the % scale 0 is the no-effect control and ±100 the full control effect; potency means the concentration at half of the fitted maximal effect.

Activity change, negative = inhibition, inactive:
CCCCCCCC/C=C\CCCCCCCC(=O)NCC(=O)O 3.9%
CCCC(=O)Nc1ccc(C(=O)N/N=C/c2ccc[nH]2)cc1 -0.0134%
COCCNC(=O)c1ccc(N2CCC3(CC2)OCCO3)c([N+](=O)[O-])c1 3.27%
CCCCC(CC(C)O)c1n[nH]c(=S)n1-c1ccccc1 (stereo unspecified) 2.18%
Cc1cc2oc(=O)cc(-c3ccccc3)c2c(C)c1-c1ccc(OC(F)(F)F)cc1 -2.23% [at 0.00818 µM]
COc1ccc(-c2nc3c(c4c2C[C@H](c2ccccc2)OC4)CN(S(=O)(=O)c2c(C)noc2C)CC3)c(C)c1 1.37% [at 11.4 µM]
CCOC(=O)C1=C(C)c2ccccc2OC1C(=O)OCC (stereo unspecified) 1.63% [at 0.00818 µM]
CC(C)(C)C1CCC(=NNC(=O)c2ccc(Br)o2)CC1 (stereo unspecified) 7.26%
CCCCCCCC[n+]1cccc(C(=O)N2c3c(nc(N)[nH]c3=O)NC(C)C2C)c1 (stereo unspecified) -3.59%
Cc1[nH]n(-c2ccccc2)c(=O)c1/C=N/NC(=O)c1ccoc1C -1.41%
COc1cc(NS(=O)(=O)c2ccc(N=Cc3c(C)[nH]n(-c4ccccc4)c3=O)cc2)nc(OC)n1 -2.19%
COc1ccccc1N=Cc1c(O)c2ccccc2oc1=O 0.0273%
CC(=O)NNC1=Nc2ccccc2N(C)C(C)C1 (stereo unspecified) 1.24%
COC(=O)C1=C(C(=O)OC)[C@@H]2N(C)c3ccccc3[C@@]23C[C@@H](C(=O)OC)N(S(=O)(=O)c2ccc(Br)cc2)C3=N1 2.4% [at 11.4 µM]
C=CCn1c2ccccc2c2nnc(SCc3[nH]c(=O)[nH]c3C(=O)CCCCC(=O)OCC)nc21 -6.15%
C/C(=C\c1ccccc1)C1NC(=O)c2c(sc3c2CCCC3)N1 (stereo unspecified) -1.08%
O=C1OCCN1C(=O)[C@H]1[C@H](c2ccccc2)C(c2ccc(F)cc2)=NN1c1ccccc1 -8.19% [at 0.00818 µM]
COc1cc(OC)c2c(c1)OC(=O)CC2c1cc(OC)c(OC)c(OC)c1 (stereo unspecified) -5.58% [at 0.00818 µM]
COc1ccc(Br)cc1C(=O)NC(=S)Nc1cc(-c2nc3ccccc3[nH]2)ccc1C -4.68%
CC1=C(C(=O)Nc2cc(C)ccn2)C(c2cnn(C)c2)C2=C(CC(c3ccccc3)CC2=O)N1 (stereo unspecified) -1.69%
COc1ccc(CCNc2cc(C)nc3c(-c4ccc(Cl)cc4)c(C)nn23)cc1OC -1.48%
O=C(COC(=O)c1c2c(nc3ccccc13)/C(=C\c1cccs1)CCC2)Nc1ccccc1Cl -2.57%
Cc1nn(-c2ccccc2)c(C)c1/C=N/NC(=O)CSc1nc2ccccc2c(=O)n1-c1ccccc1 -0.304%
CC(=O)Nc1ccc(S(=O)(=O)NCC(=O)OCc2cc(=O)oc3ccc4ccccc4c23)cc1 1.72%
O=C(Cn1nc(CNc2ccc(Cl)cc2)[n+]2c1CCCCC2)c1ccc(Cl)cc1 -14.1%
CCCN=C1NC(=O)C(CC(=O)NCCc2ccc(OC)c(OC)c2)S1 (stereo unspecified) -0.962%
CNC(=O)NC(=O)C(OC(=O)c1cccc(S(=O)(=O)N2CCCCC2)c1)c1ccccc1 (stereo unspecified) 2.13%
CC1=C(C/C=C(\C)CCCC(C)CCCC(C)CCCC(C)C)C(=O)c2ccccc2C1=O (stereo unspecified) -5.67% [at 0.00818 µM]
COc1ccccc1OCC(=O)OCn1c(SC)nnc(C)c1=O -0.32%
COc1cc(-c2cc(C(=O)OCC(=O)Nc3ccc4c(c3)OCO4)c3ccccc3n2)cc(OC)c1OC 1.97%
O=C(O)c1ccc(N=NN2CCOCC2)cc1 -1.99%
Cc1ccc(S(=O)(=O)N(Cc2ccc(Cl)cc2)c2ccccc2C(=O)NCc2cccnc2)cc1 1.33%
CCOC(=O)c1ccccc1N1C(=O)C2Sc3[nH]c(=O)sc3C(/C=C/c3ccccc3)C2C1=O (stereo unspecified) -26%
CCOC(=O)c1c(NC(=O)Cn2nc(C(F)(F)F)cc2C)sc2c1CCC2 0.245%
CN(C(=O)CSc1nnc(-c2n[nH]c3ccccc23)o1)c1ccccc1 -2.11%
COc1cc(CCC(=O)OCC(=O)Nc2cccc(S(N)(=O)=O)c2)cc(OC)c1OC 3.81%
COc1cccc(CC(=O)N2CCc3nc(COc4ccccc4)c4c(c3C2)CO[C@@H](C)C4)c1 -2.68% [at 11.4 µM]
COCCCNC(=S)NC(=O)c1ccccc1 -6.12%
CC(C)CCN1C(=O)c2ccc(C(=O)Nc3cccc(S(N)(=O)=O)c3)cc2C1=O 3.13%
CC(C)C(C)(C#N)NC(=O)CSc1nc2scc(-c3ccccc3)c2c(=O)[nH]1 (stereo unspecified) -0.662%
O=C(Cc1ccccc1)NC(=S)Nc1ccc(N2CCCCC2)cc1 -4.31%
COc1ccc(C(=O)COC(=O)c2ccc3ccccc3n2)cc1 -2.31%
COCCN1C(=O)N[C@@H](CCc2ccccc2)[C@H](C(C)=O)[C@H]1C 1.29% [at 11.4 µM]
CCc1nnc(NC(=O)/C=C/c2ccc(C)o2)s1 -2.76%
COC(=O)Cc1ccc(NC(=S)NCc2ccc(Cl)cc2)cc1 -16.8%
CC(C)CN(C(=O)CN1CCN(S(=O)(=O)c2ccccc2)CC1)c1c(N)n(CC(C)C)c(=O)[nH]c1=O 3.56%
CCS(=O)(=O)Nc1cccc(-c2cc(-c3ccccc3)c3cc(C)ccc3n2)c1 1.99%
O=C(CN1C(=O)c2cccc3cccc(c23)C1=O)N1CCCCC1 -0.677%
COC(=O)C1(C(C)=O)CC2=CC[C@H]3C(=O)N(c4ccccc4)C(=O)[C@H]3[C@@H]2Cc2ccccc2[C@@H]1C[N+](=O)[O-] (stereo partly specified) 0.0255%
N=C1/C(=C/c2cccn2-c2cccc([N+](=O)[O-])c2)C(=O)N=C2SC=CN12 -1.46%
COc1ccc(C2CC(=O)Oc3ccc(C(C)(C)C)cc32)cc1 (stereo unspecified) -4.97% [at 0.00818 µM]
Cn1nccc1CNC(=O)c1ccnn1C 0.98%
CC1(OC(=O)c2ccc(Cl)nc2)C(=O)Cc2cc(-c3ccsc3)ncc2C1=O (stereo unspecified) -0.498% [at 11.4 µM]
CCOc1cc(/C=N/NC(=O)OC)ccc1OCCSc1ccc(Cl)cc1 -0.0265%
O=C(Nc1ccc(N2C(=O)c3cccc4cccc(c34)C2=O)cc1)c1ccc(N2CCCCC2)c([N+](=O)[O-])c1 -0.132%
COc1ccc(Cl)cc1C(=O)NCC#N 0.698%
CCCc1cc(-c2n[nH]c(=S)n2Cc2ccccc2)cs1 -10.4%
CC(=O)c1ccc(NC(=S)NC(=O)CC(C)C)cc1 1.05%
COc1cc(OC)c2c(-c3cccc(-c4cccc(N)c4)c3)cc(=O)oc2c1 -1.39% [at 0.00818 µM]
C[C@H]1Cc2c(-c3ccccc3)nc3c(c2CO1)CN(C(=O)C1CC1)CC3 2.53% [at 11.4 µM]
Cc1ccc(-c2cc(C(=O)NCc3cn(C)nc3C)c3cc(Br)ccc3n2)cc1 2.04%
O=c1cc(CN2CCN(S(=O)(=O)/C=C/c3ccccc3)CC2)c2ccc(O)cc2o1 -3.24%
C=CCN1c2ccccc2[C@]23C[C@@H](C(=O)OC)N(S(=O)(=O)c4ccc([N+](=O)[O-])cc4)C2=NC(C(=O)OC)=C(C(=O)OC)[C@H]13 -1.48% [at 11.4 µM]
COc1ccc(-c2nc3c(c4c2C[C@H](c2ccccc2)OC4)CN(C(=O)c2ccco2)CC3)c(C)c1 3.56% [at 11.4 µM]
Cc1ccc(NC(=S)NC(=O)/C=C/c2ccc(Cl)cc2)cc1 -2.19%

Potency, active:
Cc1ccnc(-n2sc3ccccc3c2=O)n1 12.6 µM
